Data taken from PubChem BioAssay (NCI).
Several values for one entry are separate records, joined by “and”; a condition that tells them apart may be missing. Equal values may be shown once. About 83,000 compounds went through this panel and 20% of them were active in at least one assay; those are over-represented in the sample as a whole.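 For each line, cells grew in 96-well plates with the test compound present at a single concentration for 48 hours.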 Activity calls are given as the source filed them. The calls were made as follows: active = growth percent below 10; inactive = the rest.

Legend:
Assay in all cases: NCI-60 one-dose screen, 48 h (100 = growth as untreated, 0 = no growth, -100 = all killed)
[1] = system: NCI-H23 lung; details: 10 µM unless noted
[2] = system: NCI-H226 lung; details: 10 µM unless noted
[3] = system: HOP-62 NSCLC; details: 10 µM unless noted
[4] = system: NCI-H460 lung; details: 10 µM unless noted
[5] = system: HOP-92 NSCLC
[6] = system: NCI-H522 lung; details: 10 µM unless noted
[7] = system: A549/ATCC NSCLC; details: 10 µM unless noted
[8] = system: 786-0 renal; details: 10 µM unless noted
[9] = system: COLO 205 colon; details: 10 µM unless noted
[10] = system: DU-145 prostate; details: 10 µM unless noted

Measured: growth

COc1ccc(OC)c(/C=C/[N+](=O)[O-])c1
inactive: [2] 11.8% | [3] 10.5% | [7] 28.1% | [10] 19.8%
active: [1] 6.9% | [4] -4.3% | [5]; 10 µM -18% | [6] -64.1% | [8] -75.2% | [9] -51.6%

COc1cccc2c1cc([N+](=O)[O-])c1c(C(=O)O)cc3c(c12)OCO3
inactive: [1] 56.4% and 93% | [2] 79.8% and 107% | [3] 82.4% and 101% | [4] 33.5% and 106% | [5]; 10 µM 84% | [6] 35% and 63.9% | [7] 76.6% and 116% | [8] 77.3% and 98.8% | [10] 15.6% and 118%
active: [9] -25.3% and -56.5%

CN1CCN(c2ccc([N+](=O)[O-])c3no[n+]([O-])c23)CC1
active: [1] -24.1% | [2] -71.9% | [3] -98.3% | [4] -61.4% | [5]; 10 µM -23.1% | [6] -92.1% | [7] -48.7% | [8] -78.6% | [9] -83.3% | [10] -27.4%

COc1ccccc1/C=C(/C)[N+](=O)[O-]
inactive: [1] 88.3% and 90.8% | [2] 100% and 105% | [3] 109% and 83.1% | [4] 87.3% and 107% | [5]; 10 µM 96.5% | [6] 50% and 84.5% | [7] 93.3% and 76.9% | [8] 82.2% and 101% | [9] 67.4% and 106% | [10] 27.7% and 107%

CC[n+]1c(-c2ccccc2)c2cc(N)ccc2c2ccc(N)cc21
inactive: [2] 25.2% | [7] 30.2% | [8] 15.6%
active: [1] -9.43% | [3] 1.84% | [4] 3.56% | [6] -28.2% | [9] -27.9% | [10] 9.09%

Cc1c(N)nc([C@H](CC(N)=O)NC[C@H](N)C(N)=O)nc1C(=O)N[C@H](C(=O)N[C@H](C)[C@@H](O)[C@H](C)C(=O)N[C@H](C(=O)NCCc1nc(-c2nc(C(=O)NCCC[S+](C)C)cs2)cs1)[C@@H](C)O)C(OC1OC(CO)C(O)C(O)C1OC1OC(CO)C(O)C(OC(N)=O)C1O)c1cnc[nH]1 (some centres not stated)
inactive: [1] 37.9% [2.5 µM] | [2] 37.2% [2.5 µM] | [3] 43.9% [2.5 µM] | [4] 23.1% [2.5 µM] | [6] 57.3% [2.5 µM] | [7] 52.9% [2.5 µM] | [8] 27.9% [2.5 µM] | [9] 87.7% [2.5 µM] | [10] 58.7% [2.5 µM]
active: [5]; 2.5 µM -4.74%

CC[C@@]1(O)C[C@H](OC2CC(N(C)C)C(OC3CC(O)C(OC4CCC(=O)C(C)O4)C(C)O3)C(C)O2)c2c(cc3c(c2O)C(=O)c2c(O)ccc(O)c2C3=O)[C@H]1C(=O)OC (some centres not stated)
active: [1] -8.87% | [2] -55.7% | [3] 5.22% | [4] -14.4% | [6] -48.1% | [7] -10.6% | [10] 1.38%
inactive: [8] 17.3% | [9] 11.1%

COC1=C(C)C(=O)C2=C(C1=O)C(CO)N1C(C#N)C3CC4C(C1C2N1CCOC41)N3C (configuration not stated)
active: [1] -45.1% | [2] -14.5% | [3] -42% | [4] -14.9% | [6] -83.2% | [7] -3.64% | [8] -21.9% | [9] -74.5% | [10] 1.67%

CCC1(O)CC(OC2CC(N(C)C)C(OC3CC4OC5CC(=O)C(C)OC5OC4C(C)O3)C(C)O2)c2c(cc3c(c2O)C(=O)c2c(O)ccc(O)c2C3=O)C1C(=O)OC (configuration not stated)
active: [1] -52.5% | [2] -8.6% | [3] -26% | [4] -26.3% | [6] -75.4% | [7] 1.52% | [8] -35.6% | [9] -52.1% | [10] -12.7%

CC[C@@]1(O)C[C@H](OC2CC(N(C)C)C(O)C(C)O2)c2c(O)c3c(c(O)c2[C@H]1OC1CC(N(C)C)C(O)C(C)O1)C(=O)c1cccc(O)c1C3=O (some centres not stated)
active: [1] -37.2% | [2] -16.2% | [3] -20.2% | [4] -4.36% | [6] -65% | [7] 1.57% | [8] -2.72% | [9] -20.5% | [10] -4.8%

CCOC(=O)C(NC(=O)C(Cc1ccc(N(CCCl)CCCl)cc1)NC(C)=O)C(C)C (configuration not stated)
inactive: [1] 81% | [2] 90.8% | [3] 83.5% | [4] 49.9% | [5]; 10 µM 98.7% | [6] 64.1% | [7] 56% | [8] 88.6% | [9] 66.5% | [10] 99.7%

CC1=C2C(=O)[C@H]3[C@@H](CC=C4C[C@@H](O)CC[C@@]43C)[C@@H]2CC[C@]12O[C@@H]1C[C@H](C)CN[C@H]1[C@H]2C
inactive: [1] 106% | [2] 95.3% | [3] 50.9% | [4] 100% | [7] 89.7% | [8] 127% | [9] 103% | [10] 151%

O=C1c2ccccc2C(=O)C(Cl)C1Cl (configuration not stated)
inactive: [1] 83.8% | [3] 87.9% | [4] 101% | [7] 104% | [8] 16.8% | [10] 97.8%
active: [2] -74.2% | [5]; 10 µM -62.4% | [6] -65% | [9] -94.3%

C[C@H]1CCC/C=C/[C@@H]2C[C@H](O)C[C@H]2[C@H](O)/C=C/C(=O)O1
active: [1] -1.79% | [2] -36.3% | [3] 4.67% | [4] 8.73% | [6] -43.6% | [8] -37.3% | [9] -75.4% | [10] -7.84%
inactive: [7] 13.1%

CC[C@](O)(C(=O)O)c1cc2n(c(=O)c1CO)Cc1cc3ccccc3nc1-2
active: [1] -22.8% | [2] -27.8% | [3] 1.05% | [4] -6.64% | [5]; 10 µM -39% | [6] -50.6% | [7] -5.92% | [8] -21.9% | [9] -20.7% | [10] -30.7%
